Compound activity (PubChem BioAssay)
Shown are actives, neighbours in structure and some others; about 15% of the full set was active somewhere.
Sm TGR block: blocks Schistosoma mansoni thioredoxin glutathione reductase. Q962Y6. purified TGR, DTNB reduction, TNB absorbance 405 nm. Potency, µM (doses to about 114 µM), most hits filed as inhibitors. actives 3% (n = 360,000); further: nearly all actives have a fitted effect of over 60% in size
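First, TGR (20 nM dispensed) and NADPH were mixed with compound. Second, a 15 min room-temperature incubation followed. Third, further NADPH and then DTNB were added to start the reaction. Finally, TNB absorbance was monitored kinetically.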
HCV inh: inhibitors of hepatitis C virus infection | Huh7.5.1 HCVcc-Cre infection, luciferase reporter, 44 h | Potency, µM (series often up to 41.8 µM), most hits filed as inhibitors | actives 3.4% (n = 340,000)
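Antiviral activity was scored by luciferase reporter output from cells infected with HCVcc-Cre (~0.5 moi) in presence of compound, 44 h infection period, cells seeded 1,000/well 4 h prior.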
Pf growth 96h: P. falciparum growth inhibition at 96 hour, primary screen for plastid delayed-death inhibitors; P. falciparum luciferase reporter growth, 96 h; Potency, µM (series often up to 28.7 µM), most hits filed as inhibitors; actives 6.9% (n = 320,000); AID 504834
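Readout is luminescence from an integrated firefly luciferase in P. falciparum. Red cells, 2% hematocrit and 0.05% parasitemia final, were cultured with compound through two parasite generations (96 hours) at 37 C, 5% CO2.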
SARS PLpro yeast: SARS-CoV PLP inhibition in yeast; actives 0.19% (n = 330,000); S. cerevisiae expressing SARS-CoV PLpro, growth rescue; Potency, µM (top dose mostly 32.9 µM), hits mostly activators; calls by dose curve; further: nearly all actives have a fitted effect of over 55% in size
HCMV antiviral: blocks human cytomegalovirus replication; HFF cells, HCMV-luciferase reporter, 72 h; hits give low values; activity change, negative = inhibition, % at 57.5 µM; actives 4.5% (n = 410,000); AID 1259415; in the data active means activity change below about -60%; inconclusive means no clear call, values can overlap the other calls; inactive means above about -39%
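Human foreskin fibroblasts infected with luciferase-reporter HCMV at MOI 1 PFU/cell, compounds at two doses. Luciferase measured 72 h post infection; normalized to buffer-only basal and Salinomycin (10uM) controls.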
Pf growth 48h: inhibits P. falciparum growth in the first generation, 48 h | P. falciparum luciferase growth in erythrocytes, 48 h | Potency, µM (titrated, usually from 28.7 µM), hits mostly inhibitors | actives 5.9% (n = 310,000) | AID 504832
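A one-generation exposure of luciferase-tagged malaria parasites in RPMI 1640/Albumax erythrocyte culture, 37 C and 5% CO2. Inhibition is inferred from decreased luminescence after adding detection reagent.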
Numbers stand for hits; n = inactive; u = inconclusive; x = no result given; + = active, no number; ! = not confirmed by another sample; [ ] = dose if it differs, or a comment. Unless noted, the call rests on the fitted dose curve; in most records, active means well fitted curve in the direction sought with a large enough effect; inconclusive means small, poorly fitted or top-dose-only effect, or another doubt; inactive means no such curve, though single readings can be large; an effect the other way counts as inactive or inconclusive.

SMILES	Sm TGR block	HCV inh	Pf growth 96h	SARS PLpro yeast	HCMV antiviral	Pf growth 48h
S=c1[nH]nc(-c2ccc3ccccc3n2)n1-c1cc(Cl)cc(Cl)c1	n	u	4.1µM	n	n	n
COCCNC(=O)CN1C(=O)NC(c2ccccc2)(c2ccccc2)C1=O	n	n	n	n	n	n
CC(=O)c1ccc(Oc2nc(-c3cccnc3)nc3ccccc23)cc1	n	11.2µM	n	n	n	u
CN(C)c1ccc(/C=C2\C(=O)NC(=O)N(Cc3ccc(F)cc3)C2=O)cc1	0.79µM	n	n	n	n	n
O=C(Nc1ccccn1)C1CCN(c2ncnc3c2nc2n3CCCCC2)CC1	n	u	u	n	-84	n
Cc1cc(Nc2cccc(F)c2)n2nc(C)nc2n1	n	n	9.3µM	n	n	u
CCN1C(=O)[C@H]2[C@@H](c3ccc(-c4ccc(OC)cc4)cc3)N3CCC[C@@]3(C(=O)OC)[C@H]2C1=O	u	u	u	n	-101	13µM
Cc1nc2nc(CNC(=O)OC(C)(C)C)nn2c(C)c1CCC(=O)NCc1ccccc1Cl	n	x	x	x	n	x
O=C(CSc1c2c(nc3cc(Cl)ccc13)CCCC2)NCc1ccccc1Cl	n	x	x	x	-79.7	x
COc1ccc(Nc2ncnc3c2nc2n3CCCC2)cc1Cl	n	x	x	x	n	x
Cc1onc(-c2ccccc2)c1C(=O)Nc1ccc(Br)cc1Cl	n	n	n	n	n	15µM
CN(c1ccccc1)c1nc(N)c(C#N)c(CC#N)c1C#N	n	n	u	n	n	n
Oc1ccc2ccccc2c1/C=N/n1cnnc1	n	n	n	n	n	n
C/C=C/c1ccc(O)c(OC)c1	n	n	u	n	n	n
COc1ccc(NC(=O)c2nc(SCc3ccccc3F)ncc2Cl)cc1	n	x	x	x	n	x
CCCC(O)(c1ccc(Cl)cc1)C(CN1CCOCC1)c1ccccc1 (stereo unspecified)	n	u	u	n	n	x
CC(C)c1ccc(-c2c(C#N)c(N)nc(SCC(=O)N3CCCCCC3)c2C#N)cc1	n	n	5.2µM	n	n	x
COc1cccc(C(=O)Nc2c(C(=O)c3ccc(F)cc3)oc3ccccc23)c1	n	x	x	x	n	x
Cc1ccccc1NC(=S)NC1CCN(Cc2ccccc2)CC1	n	n	n	n	n	n
O=C(CSc1nccc(=O)[nH]1)NCc1ccco1	n	n	n	n	n	n
Cc1ccc(NC(=S)Nc2cccnc2)c(S(=O)(=O)N2CCCCC2)c1	14µM	11µM	u	n	-75	n
S=C1Cc2ccccc2N1	n	u	u	n	-83	u
COc1ccccc1NC(=O)CC(c1ccc(F)cc1)c1ccco1 (stereo unspecified)	u	n	n	n	n	u
CCCCN(CC)CCCNC(=O)Cn1nc(CC)n2c(cc3sccc32)c1=O	n	x	x	x	n	x
Nc1c(C(=O)NCc2ccco2)sc2nc(N3CCOCC3)c3c(c12)CCCC3	u	u	u	n	n	9.3µM
SMILES	Sm TGR block	HCV inh	Pf growth 96h	SARS PLpro yeast	HCMV antiviral	Pf growth 48h
CN(C)CCCN1c2ccccc2Sc2ccc3ccccc3c21	x	u	x	x	n	x
Nc1ccc(Oc2ncccn2)cc1	35.5µM	n	n	n	n	n
CCOC(=O)c1[nH]c(C)c(C(=O)NC2CCCCCC2)c1C	n	n	9.28µM	n	n	n
COc1ccc(Oc2c(C(F)(F)F)oc3cc(OCC(=O)O)ccc3c2=O)cc1	n	n	9.3µM	n	n	n
Cc1nc(-c2cccc(S(=O)(=O)N3CCOCC3)c2)cs1	n	n	n	n	n	13µM
Cc1ccccc1-c1nc(CS(=O)(=O)CC(=O)N2CCN(c3ccccc3)CC2)c(C)o1	n	x	x	x	n	x
COc1ccc(NC(=O)CS(=O)(=O)c2cn(CC(=O)N3CCOCC3)c3ccccc23)cc1OC	n	n	7.38µM	n	n	n
COc1ccc(CN2CCN(C(=O)c3cccc4ccccc34)CC2)cc1OC	n	n	u	n	n	n
CN(C)c1ccc2cc3c(c(S(=O)(=O)c4ccccc4)c2c1)CCC3	x	x	x	x	n	x
CCOC(=O)N1CCC(NC(=O)c2cccc3c2C(=O)N(c2ccc(OC)cc2)C3)CC1	n	n	u	n	n	x
COc1cc(/C=C2\N=C3CCCCCN3C2=O)ccc1O	56µM	n	x	n	n	n
COc1cc(NC(=O)C2CC(=O)NC3=C2C(=O)CCC3)c(OC)cc1Cl (stereo unspecified)	n	n	u	n	n	n
CCN(CC)c1ccc(Nc2nc(N3CCOCC3)c3ccccc3n2)cc1	n	4.5µM	x	n	-96	n
Cc1ccc(NC(=O)N(Cc2cn(C)c3ccccc23)C2CCCCC2)cc1C	n	x	x	x	n	x
COc1ccccc1N1CCN(CC(=O)c2c[nH]c3ccccc23)CC1	n	u	u	n	n	u
CCOC1(NC(=O)c2ccccc2)C(C)=CC(=O)C=C1C	25µM	n	n	n	n	n
CCCCn1c(N)c(N(CC(C)C)C(=O)C2CCN(S(=O)(=O)c3ccc(C)cc3C)CC2)c(=O)[nH]c1=O	n	u	u	n	n	13µM
COc1ccc(CN2CCN(Cc3cc(=O)oc4cc(C)ccc34)CC2)c(OC)c1OC	u	u	9.3µM	n	n	u
CCS(=O)(=O)c1ccc2c(c1)N(S(=O)(=O)c1ccc(Cl)cc1)CC(C(=O)O)O2 (stereo unspecified)	n	n	n[5.75 µM]	n	n	n[5.75 µM]
COc1ccc(C2CC(=O)c3c(ccc4ccccc34)N2)cc1OC (stereo unspecified)	n	n	u	n	n	u
O=S(=O)(Nc1cccc(-c2ccc(N3CCCCC3)nn2)c1)c1cccc(F)c1	n	x	x	x	n	x
CCN1C(=O)[C@H]2[C@@H](c3ccc(-c4ccccc4)cc3)N3CCC[C@@]3(C(=O)OC)[C@H]2C1=O	n	n	13µM	n	n	4.7µM
COc1ccc(NS(=O)(=O)c2ccc(NC(=O)c3ccc(CN4CCOCC4)cc3)cc2)cc1	u	1.4µM	n	n	-89	15µM
CC(C)Oc1ccc(Nc2cc3[nH]c(-c4cccc(F)c4)cc3cn2)cc1	x	x	x	x	n	x
COC(=O)C1=C(C)N(Cc2ccc(C(F)(F)F)cc2)C(=NCc2ccccc2)NC1c1ccccc1 (stereo unspecified)	x	x	x	x	-92	x
SMILES	Sm TGR block	HCV inh	Pf growth 96h	SARS PLpro yeast	HCMV antiviral	Pf growth 48h
COc1cc2c(cc1NC(=O)c1cccc([N+](=O)[O-])c1C)oc1ccccc12	n	2µM	n	n	n	u
CCCCNC(=O)Nc1c(C(=O)OCC)[nH]c2ccccc12	n	n	8.3µM	n	n	n
COc1ccc(N2CCN(C(=O)c3cnc(N4CCOCC4)c4ccccc34)CC2)cc1	n	x	x	x	n	x
CCCCNC(=O)c1cccc2c(=O)c(C)c(-c3ccccc3)oc12	n	u	u	n	-68	n
CCOC(=O)N1CCN(C(=O)c2ccc(S(=O)(=O)Nc3ccc(C)cc3)cc2)CC1	x	u	x	n	-69	x
CCc1ccc(C(C(=O)NC2CCCCC2)N(C(=O)c2csnn2)C2CC2)cc1 (stereo unspecified)	n	n	n	n	n	n
